Data reported in the supplement of paper PMC11060735.
Out of some 1,800 compounds screened, about 50 (3%) showed activity. Shown is part of a subset that was picked to be rich in actives. A number with no mark means an inactive call.

tested on: mouse p16Ink4a+/- lung fibroblasts (INKBRITE, bleomycin-injured); assay: percentage of GFP+ (p16Ink4a+) fibroblasts among all cells in well; higher = less depletion of p16Ink4a+ cells, active = 20 or less; conditions: 1 µM; 3 days

SMILES | percentage of GFP+
CN1CCC(c2c[nH]c3ccc(O)cc23)CC1 | 45.6%
CO[C@H]1CCC(O[C@H]2C[C@H]([C@]3(C)CC[C@]4(C[C@H](O)[C@@H](C)[C@@H]([C@@H](C)/C=C(\C)C(=O)[C@H](C)C[C@H](C)C(=O)O)O4)O3)O[C@]3(O[C@@H]([C@H]4O[C@@](O)(CO)[C@H](C)C[C@@H]4C)C[C@@H]3C)[C@@H]2C)O[C@@H]1C (stereo not given in full) [Nanchangmycin] | 18.5% (active)
C[C@](O)(COc1ccc(C#N)cc1)C(=O)Nc1ccc(C#N)c(C(F)(F)F)c1 | 43.3%
CN1c2ccccc2C(NCCCCCCC(=O)O)c2ccc(Cl)cc2S1(=O)=O (stereo not given) [Tianeptine] | 29.5%
CC[C@@H]1[C@@H](C)O[C@@](O)([C@@H](C)[C@H](O)[C@H](C)[C@H]2OC(=O)/C=C/C=C/[C@H](C)[C@H]([C@@H](C)[C@@H](O)[C@H](C)[C@@]3(O)C[C@@H](O[C@H]4C[C@H](O)[C@H](O)[C@H](C)O4)[C@H](CC)[C@@H](C)O3)OC(=O)/C=C/C=C/[C@H]2C)C[C@H]1O[C@H]1C[C@H](O)[C@H](O)[C@H](C)O1 [Elaiophylin] | 11.1% (active)
C=CC[C@]1(O)CC[C@H]2[C@@H]3CCC4=CC(=O)CCC4=C3C=C[C@@]21C [Altrenogest] | 48.5%
Cc1cc(C(=O)CN2CCCC2)c(C)n1-c1ccc(F)cc1 | 51.3%
CC(C)[C@]12O[C@H]1[C@@H]1O[C@]13[C@]1(O[C@H]1C[C@H]1C4=C(CC[C@@]13C)C(=O)OC4)[C@@H]2O [Triptolide] | 4.17% (active)
O=P1(NCCCl)OCCCN1CCCl (stereo not given) [Ifosfamide] | 45.7%
CCC1(C)CC(=O)NC(=O)C1 [Bemegride] | 48.1%
CCCN1C[C@H](CSC)C[C@@H]2c3cccc4[nH]cc(c34)C[C@H]21 [Pergolide] | 54.5%
Cc1ccccc1-n1c(Cn2ncc3c(N)ncnc32)nc2cccc(C)c2c1=O | 38.7%
O=[N+]([O-])c1ncc[nH]1 [Azomycin] | 43.5%
CN1CCN(c2nc3ccccc3nc2Cl)CC1 | 42.1%
CCC1=C[C@@H]2CN3CCc4c([nH]c5ccccc45)[C@@](C(=O)OC)(C2)[C@@H]13 [Catharanthine] | 47.9%
